Reference: publication PMC7862700, “An all-to-all approach to the identification of sequence-specific readers for epigenetic DNA modifications on cytosine”

What was measured:
Experiment in all cases: DAPPL (digital affinity profiling via proximity ligation, sequencing); 10 mM Tris-HCl pH 7.5, 50 mM NaCl, 1 mM DTT, 4% glycerol, room temperature, 30 min; GST-TFs on glutathione beads, 16-mer random dsDNA library, 0.1% formaldehyde crosslink after washing; high values mean tight binding
Settings in all cases: protein: recombinant; tags: N-terminal GST; dsDNA, one strand shown
FLI1 = target: T1, FLI1 (Homo sapiens, UniProt Q01543 1-452)
T1 sequence: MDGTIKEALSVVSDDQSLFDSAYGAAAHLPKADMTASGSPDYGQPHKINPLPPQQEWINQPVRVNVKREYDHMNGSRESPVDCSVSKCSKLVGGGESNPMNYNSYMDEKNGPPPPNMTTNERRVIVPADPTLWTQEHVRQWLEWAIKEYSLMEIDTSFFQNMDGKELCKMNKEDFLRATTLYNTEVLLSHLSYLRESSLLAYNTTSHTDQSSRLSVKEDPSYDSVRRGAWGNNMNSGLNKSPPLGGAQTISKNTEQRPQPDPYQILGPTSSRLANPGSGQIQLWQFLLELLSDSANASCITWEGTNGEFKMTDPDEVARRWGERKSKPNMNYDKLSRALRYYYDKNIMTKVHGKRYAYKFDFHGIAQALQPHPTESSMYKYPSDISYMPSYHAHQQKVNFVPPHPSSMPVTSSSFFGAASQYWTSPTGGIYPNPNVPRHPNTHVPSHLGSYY
Summary of the method: (§1)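 Human transcription factors were made in yeast as GST fusions, captured on glutathione beads and barcoded with DNA. With a tag-only sample included, the pool was incubated with 200 nmole of a random double-stranded 16-mer DNA library in Tris/NaCl/DTT/glycerol buffer at room temperature for 30 min, then crosslinked with 0.1% formaldehyde after washing, ligated by proximity, amplified and sequenced. For binding signal, each hexamer's read frequency for a factor is divided by its frequency for the tag-only sample.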

ELK1 = target: T2, ELK1 (Homo sapiens, UniProt P19419 1-428)
T2 sequence: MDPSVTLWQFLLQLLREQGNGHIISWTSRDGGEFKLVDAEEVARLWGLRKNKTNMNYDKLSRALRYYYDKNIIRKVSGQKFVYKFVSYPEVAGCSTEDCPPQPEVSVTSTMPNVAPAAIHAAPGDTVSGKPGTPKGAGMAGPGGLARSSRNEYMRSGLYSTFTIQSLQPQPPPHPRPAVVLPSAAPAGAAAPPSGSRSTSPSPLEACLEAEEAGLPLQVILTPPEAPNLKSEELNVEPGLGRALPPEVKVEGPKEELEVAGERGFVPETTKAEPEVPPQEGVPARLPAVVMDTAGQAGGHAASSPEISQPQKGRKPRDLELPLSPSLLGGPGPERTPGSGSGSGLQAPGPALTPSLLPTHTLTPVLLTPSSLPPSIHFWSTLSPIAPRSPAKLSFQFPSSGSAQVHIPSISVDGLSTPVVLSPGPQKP
Summary of the method: as §1

GABPA = target: T3, GABPA (Homo sapiens, UniProt Q06546 1-454)
T3 sequence: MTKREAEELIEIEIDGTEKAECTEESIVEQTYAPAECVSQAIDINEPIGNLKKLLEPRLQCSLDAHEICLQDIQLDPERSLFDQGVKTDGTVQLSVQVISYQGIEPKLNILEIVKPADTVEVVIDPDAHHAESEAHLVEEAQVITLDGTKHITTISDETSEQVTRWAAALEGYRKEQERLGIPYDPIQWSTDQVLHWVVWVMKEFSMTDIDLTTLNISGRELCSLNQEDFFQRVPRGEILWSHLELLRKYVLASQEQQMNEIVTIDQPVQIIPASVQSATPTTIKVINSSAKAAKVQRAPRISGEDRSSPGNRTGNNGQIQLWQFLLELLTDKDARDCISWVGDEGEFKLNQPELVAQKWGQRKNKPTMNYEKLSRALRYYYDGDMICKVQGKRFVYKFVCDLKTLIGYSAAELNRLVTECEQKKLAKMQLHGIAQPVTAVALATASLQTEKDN
Summary of the method: as §1

ELF1 = ELF1 (Homo sapiens, UniProt P32519 1-619)
ELF1, sequence (P32519 whole entry): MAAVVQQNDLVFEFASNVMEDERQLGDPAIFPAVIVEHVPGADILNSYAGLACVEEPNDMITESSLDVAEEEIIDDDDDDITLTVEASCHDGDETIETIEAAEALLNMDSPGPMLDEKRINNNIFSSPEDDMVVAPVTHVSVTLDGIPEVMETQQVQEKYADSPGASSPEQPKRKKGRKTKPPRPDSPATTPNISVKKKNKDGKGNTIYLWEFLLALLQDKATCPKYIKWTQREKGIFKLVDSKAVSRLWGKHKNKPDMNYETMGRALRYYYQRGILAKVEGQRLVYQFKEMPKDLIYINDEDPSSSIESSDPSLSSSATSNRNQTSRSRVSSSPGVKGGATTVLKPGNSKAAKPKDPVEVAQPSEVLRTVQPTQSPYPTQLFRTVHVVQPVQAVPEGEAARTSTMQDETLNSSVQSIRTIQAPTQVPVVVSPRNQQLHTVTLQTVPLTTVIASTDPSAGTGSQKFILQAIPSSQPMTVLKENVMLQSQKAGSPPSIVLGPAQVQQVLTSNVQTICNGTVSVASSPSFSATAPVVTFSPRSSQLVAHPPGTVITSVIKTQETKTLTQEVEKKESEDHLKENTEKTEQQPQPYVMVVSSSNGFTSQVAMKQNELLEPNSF
Summary of the method: as §1

EHF = target: T4, EHF (Homo sapiens, UniProt Q9NZC4 1-300)
T4 sequence: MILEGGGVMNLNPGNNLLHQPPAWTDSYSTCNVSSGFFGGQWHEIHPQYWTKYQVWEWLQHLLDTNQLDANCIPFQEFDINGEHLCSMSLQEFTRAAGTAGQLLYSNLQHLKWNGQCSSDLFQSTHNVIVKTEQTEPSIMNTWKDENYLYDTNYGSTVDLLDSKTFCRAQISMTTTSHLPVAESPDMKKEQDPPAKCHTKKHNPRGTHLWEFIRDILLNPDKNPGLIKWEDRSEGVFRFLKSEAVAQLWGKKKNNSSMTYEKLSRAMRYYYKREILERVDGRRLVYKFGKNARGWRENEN
Summary of the method: as §1

SPIB = SPIB (Homo sapiens, UniProt Q01892 1-262)
SPIB, sequence (Q01892 whole entry): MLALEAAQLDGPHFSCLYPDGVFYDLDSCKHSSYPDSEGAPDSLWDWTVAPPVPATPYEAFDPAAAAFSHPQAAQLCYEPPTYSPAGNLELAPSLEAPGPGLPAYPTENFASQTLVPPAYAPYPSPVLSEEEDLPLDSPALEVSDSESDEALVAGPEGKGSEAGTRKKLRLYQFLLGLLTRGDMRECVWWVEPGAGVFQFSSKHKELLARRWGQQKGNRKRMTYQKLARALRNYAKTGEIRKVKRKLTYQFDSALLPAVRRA
Summary of the method: as §1

ELK3 = target: T5, ELK3 (Homo sapiens, UniProt P41970 1-407)
T5 sequence: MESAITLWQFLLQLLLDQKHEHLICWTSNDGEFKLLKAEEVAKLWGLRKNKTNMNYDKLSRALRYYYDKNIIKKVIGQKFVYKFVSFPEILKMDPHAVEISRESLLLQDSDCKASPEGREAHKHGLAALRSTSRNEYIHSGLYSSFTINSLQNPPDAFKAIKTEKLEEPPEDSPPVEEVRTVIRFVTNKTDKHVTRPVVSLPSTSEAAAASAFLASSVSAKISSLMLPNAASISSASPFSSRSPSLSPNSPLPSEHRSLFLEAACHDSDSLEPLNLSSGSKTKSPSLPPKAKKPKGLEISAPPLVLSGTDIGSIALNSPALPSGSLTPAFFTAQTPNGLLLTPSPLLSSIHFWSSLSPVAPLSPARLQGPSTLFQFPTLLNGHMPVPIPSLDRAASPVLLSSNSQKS
Summary of the method: as §1

ELF4 = ELF4 (Homo sapiens, UniProt Q99607 1-663)
ELF4, sequence (Q99607 whole entry): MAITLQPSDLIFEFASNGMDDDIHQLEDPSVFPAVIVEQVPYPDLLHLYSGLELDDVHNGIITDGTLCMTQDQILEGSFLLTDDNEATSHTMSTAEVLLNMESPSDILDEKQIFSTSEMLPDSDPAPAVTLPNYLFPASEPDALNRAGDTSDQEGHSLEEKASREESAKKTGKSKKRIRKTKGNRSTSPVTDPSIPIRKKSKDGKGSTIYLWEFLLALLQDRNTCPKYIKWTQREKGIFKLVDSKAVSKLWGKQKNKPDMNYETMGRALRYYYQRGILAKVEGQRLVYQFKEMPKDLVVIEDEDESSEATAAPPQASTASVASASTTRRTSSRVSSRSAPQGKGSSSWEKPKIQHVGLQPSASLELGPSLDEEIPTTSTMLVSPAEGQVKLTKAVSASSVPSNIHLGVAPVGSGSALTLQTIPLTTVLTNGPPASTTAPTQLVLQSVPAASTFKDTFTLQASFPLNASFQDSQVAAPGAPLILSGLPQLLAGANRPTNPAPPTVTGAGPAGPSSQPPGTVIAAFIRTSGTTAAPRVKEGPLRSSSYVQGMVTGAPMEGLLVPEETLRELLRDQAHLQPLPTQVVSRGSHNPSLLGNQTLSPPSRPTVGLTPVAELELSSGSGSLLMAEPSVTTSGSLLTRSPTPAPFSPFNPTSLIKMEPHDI
Summary of the method: as §1

ELK4 = target: T6, ELK4 (Homo sapiens, UniProt P28324-2 1-405)
T6 sequence: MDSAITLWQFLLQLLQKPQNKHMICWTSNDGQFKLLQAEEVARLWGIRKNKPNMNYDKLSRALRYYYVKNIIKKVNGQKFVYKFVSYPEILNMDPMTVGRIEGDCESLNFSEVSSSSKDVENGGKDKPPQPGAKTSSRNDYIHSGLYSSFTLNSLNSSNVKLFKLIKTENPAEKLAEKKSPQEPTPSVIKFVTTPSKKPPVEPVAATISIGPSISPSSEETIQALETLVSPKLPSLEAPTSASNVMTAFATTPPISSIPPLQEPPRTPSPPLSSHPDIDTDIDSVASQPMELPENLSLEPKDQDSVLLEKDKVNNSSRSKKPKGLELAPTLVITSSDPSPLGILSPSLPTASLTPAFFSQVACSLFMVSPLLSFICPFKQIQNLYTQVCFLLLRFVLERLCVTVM
Summary of the method: as §1

ETV2 = target: T7, ETV2 (Homo sapiens, UniProt O00321 1-342)
T7 sequence: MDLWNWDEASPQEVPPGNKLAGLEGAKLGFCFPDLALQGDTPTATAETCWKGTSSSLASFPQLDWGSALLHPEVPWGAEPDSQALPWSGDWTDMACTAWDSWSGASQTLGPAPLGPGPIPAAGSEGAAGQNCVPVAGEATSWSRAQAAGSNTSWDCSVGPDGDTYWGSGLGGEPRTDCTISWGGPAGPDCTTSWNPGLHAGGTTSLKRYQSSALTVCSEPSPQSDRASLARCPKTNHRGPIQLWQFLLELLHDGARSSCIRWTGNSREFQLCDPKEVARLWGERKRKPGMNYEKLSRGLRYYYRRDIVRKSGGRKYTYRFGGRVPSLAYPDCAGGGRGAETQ
Summary of the method: as §1

ELF3 = target: T8, ELF3 (Homo sapiens, UniProt P78545 1-371)
T8 sequence: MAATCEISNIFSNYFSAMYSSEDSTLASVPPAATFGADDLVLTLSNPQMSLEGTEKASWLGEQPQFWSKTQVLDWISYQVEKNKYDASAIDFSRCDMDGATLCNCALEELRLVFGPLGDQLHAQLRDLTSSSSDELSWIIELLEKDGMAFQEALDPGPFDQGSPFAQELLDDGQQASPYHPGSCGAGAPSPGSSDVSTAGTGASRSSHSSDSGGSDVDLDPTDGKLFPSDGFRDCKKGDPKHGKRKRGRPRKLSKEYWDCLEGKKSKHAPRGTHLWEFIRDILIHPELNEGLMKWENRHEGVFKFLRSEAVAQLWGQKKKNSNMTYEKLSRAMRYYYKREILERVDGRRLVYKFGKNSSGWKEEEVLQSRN
Summary of the method: as §1

ERF = target: T9, ERF (Homo sapiens, UniProt P50548 1-548)
T9 sequence: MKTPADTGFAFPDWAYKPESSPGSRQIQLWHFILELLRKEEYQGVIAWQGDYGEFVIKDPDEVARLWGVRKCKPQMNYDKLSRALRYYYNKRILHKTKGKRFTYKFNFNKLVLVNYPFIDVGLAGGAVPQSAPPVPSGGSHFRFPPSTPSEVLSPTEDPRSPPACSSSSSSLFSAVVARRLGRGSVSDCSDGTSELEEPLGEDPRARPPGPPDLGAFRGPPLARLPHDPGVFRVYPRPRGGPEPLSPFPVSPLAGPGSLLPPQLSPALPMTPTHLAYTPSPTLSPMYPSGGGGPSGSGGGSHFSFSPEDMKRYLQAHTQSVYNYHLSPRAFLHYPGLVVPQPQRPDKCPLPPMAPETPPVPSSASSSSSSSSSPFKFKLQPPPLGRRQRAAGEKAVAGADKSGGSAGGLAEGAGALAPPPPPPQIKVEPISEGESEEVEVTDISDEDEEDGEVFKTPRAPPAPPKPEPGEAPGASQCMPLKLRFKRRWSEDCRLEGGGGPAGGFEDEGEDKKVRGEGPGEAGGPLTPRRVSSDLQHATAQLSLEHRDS
Summary of the method: as §1

ETV3L = target: T10, ETV3L (Homo sapiens, UniProt Q6ZN32 1-361)
T10 sequence: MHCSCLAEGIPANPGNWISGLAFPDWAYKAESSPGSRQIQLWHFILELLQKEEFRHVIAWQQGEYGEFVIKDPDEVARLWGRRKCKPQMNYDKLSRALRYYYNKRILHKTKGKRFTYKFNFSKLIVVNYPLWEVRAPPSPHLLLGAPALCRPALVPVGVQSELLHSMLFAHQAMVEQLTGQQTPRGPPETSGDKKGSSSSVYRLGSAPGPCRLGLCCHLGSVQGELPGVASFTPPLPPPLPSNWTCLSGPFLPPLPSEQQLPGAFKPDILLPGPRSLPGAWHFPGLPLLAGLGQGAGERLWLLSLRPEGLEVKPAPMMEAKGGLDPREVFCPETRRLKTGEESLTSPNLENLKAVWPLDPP
Summary of the method: as §1

ETS2 = target: T11, ETS2 (Homo sapiens, UniProt P15036 1-469)
T11 sequence: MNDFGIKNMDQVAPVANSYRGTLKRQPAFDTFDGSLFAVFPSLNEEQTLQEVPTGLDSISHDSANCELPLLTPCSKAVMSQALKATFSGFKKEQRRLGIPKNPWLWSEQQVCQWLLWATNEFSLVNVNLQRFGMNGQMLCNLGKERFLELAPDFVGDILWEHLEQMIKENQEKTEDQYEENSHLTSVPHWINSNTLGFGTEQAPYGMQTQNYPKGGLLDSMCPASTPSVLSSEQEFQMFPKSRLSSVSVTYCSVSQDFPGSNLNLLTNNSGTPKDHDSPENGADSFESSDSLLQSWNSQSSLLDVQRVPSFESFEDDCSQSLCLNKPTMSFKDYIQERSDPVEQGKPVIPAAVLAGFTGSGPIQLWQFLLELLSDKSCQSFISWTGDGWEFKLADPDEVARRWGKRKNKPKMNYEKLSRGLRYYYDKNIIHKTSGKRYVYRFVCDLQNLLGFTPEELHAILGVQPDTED
Summary of the method: as §1

ETV7 = target: T12, ETV7 (Homo sapiens, UniProt Q9Y603 1-341)
T12 sequence: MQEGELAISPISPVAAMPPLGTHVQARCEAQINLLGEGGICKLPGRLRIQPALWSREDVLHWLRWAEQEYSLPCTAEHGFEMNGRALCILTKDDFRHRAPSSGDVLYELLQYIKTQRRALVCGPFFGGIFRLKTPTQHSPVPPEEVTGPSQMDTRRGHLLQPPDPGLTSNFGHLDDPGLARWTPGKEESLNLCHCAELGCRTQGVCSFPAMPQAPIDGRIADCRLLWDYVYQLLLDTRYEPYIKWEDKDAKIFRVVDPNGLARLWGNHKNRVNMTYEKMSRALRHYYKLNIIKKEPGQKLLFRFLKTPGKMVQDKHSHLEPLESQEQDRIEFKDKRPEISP
Summary of the method: as §1

ETV3 = target: T13, ETV3 (Homo sapiens, UniProt P41162-2 1-143)
T13 sequence: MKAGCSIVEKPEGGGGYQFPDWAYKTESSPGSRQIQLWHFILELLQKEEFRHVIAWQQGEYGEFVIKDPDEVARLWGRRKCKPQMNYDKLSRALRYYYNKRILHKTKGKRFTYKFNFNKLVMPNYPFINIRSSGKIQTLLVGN
Summary of the method: as §1

ETV6 = ETV6 (Homo sapiens, UniProt P41212 1-452)
ETV6, sequence (P41212 whole entry): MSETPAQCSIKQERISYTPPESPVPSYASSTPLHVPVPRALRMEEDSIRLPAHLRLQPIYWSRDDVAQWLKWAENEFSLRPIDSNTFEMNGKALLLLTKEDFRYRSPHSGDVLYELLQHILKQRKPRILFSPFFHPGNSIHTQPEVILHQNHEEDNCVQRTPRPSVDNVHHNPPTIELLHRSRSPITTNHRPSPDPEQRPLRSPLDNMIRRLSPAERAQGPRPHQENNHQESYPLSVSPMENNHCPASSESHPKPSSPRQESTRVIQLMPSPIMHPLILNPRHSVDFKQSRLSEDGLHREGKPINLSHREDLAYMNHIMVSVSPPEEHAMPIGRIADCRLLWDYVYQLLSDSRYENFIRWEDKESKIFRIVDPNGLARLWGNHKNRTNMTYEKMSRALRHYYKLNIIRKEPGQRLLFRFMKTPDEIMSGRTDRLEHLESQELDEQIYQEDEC
Summary of the method: as §1

Sequence: TGGCCA
- binding signal (FLI1): 1.1 fold enrichment (6-mer frequency, TF over GST control)
- binding signal (ELK1): 1.09 fold enrichment (6-mer frequency, TF over GST control)
- binding signal (GABPA): 1.16 fold enrichment (6-mer frequency, TF over GST control)
- binding signal (ELF1): 1.14 fold enrichment (6-mer frequency, TF over GST control)
- binding signal (EHF): 1.05 fold enrichment (6-mer frequency, TF over GST control)
- binding signal (SPIB): 1.13 fold enrichment (6-mer frequency, TF over GST control)
- binding signal (ELK3): 1.1 fold enrichment (6-mer frequency, TF over GST control)
- binding signal (ELF4): 1.13 fold enrichment (6-mer frequency, TF over GST control)
- binding signal (ELK4): 1.08 fold enrichment (6-mer frequency, TF over GST control)
- binding signal (ETV2): 1.02 fold enrichment (6-mer frequency, TF over GST control)
- binding signal (ELF3): 1.04 fold enrichment (6-mer frequency, TF over GST control)
- binding signal (ERF): 1.06 fold enrichment (6-mer frequency, TF over GST control)
- binding signal (ETV3L): 1.04 fold enrichment (6-mer frequency, TF over GST control)
- binding signal (ETS2): 1.07 fold enrichment (6-mer frequency, TF over GST control)
- binding signal (ETV7): 1.09 fold enrichment (6-mer frequency, TF over GST control)
- binding signal (ETV3): 1 fold enrichment (6-mer frequency, TF over GST control)
- binding signal (ETV6): 1.09 fold enrichment (6-mer frequency, TF over GST control)
